From ChEMBL document CHEMBL3988442, “University of Dundee, Small-Polar-MMV Screening Library” (2021)
Screen size: about 48,000 compounds; about 13,000 (27%) showed an effect of 50% or more. The list shows a part of the results.

Tested on: Wolbachia pipientis
Assay: Anti-Wolbachia Cell-Based Screen
Assay type: functional
Parameters: scale not given: in the data most compounds retested in dose-response had high values
Settings: 5 µM

| Structure (SMILES) | Percent Effect [%] |
| --- | --- |
| O=c1cc2c(nn1CN1CCN(c3ccccc3)CC1)CCC2 | 10.03 |
| O=C(NCc1ccc(Cl)s1)c1ccc(N2CCOC2=O)cc1 | -4.831 |
| O=C(O)C(F)(F)F.O=C([C@H]1C[C@@H]2CCN(C3CCOCC3)C[C@@H]2O1)N1CCOCC1 | -5.423 |
| Cc1nc(Cn2cncc(Br)c2=O)no1 | 4.078 |
| CCN(CC)CC[C@H]1CN(C(=O)CC(C)(C)C)CC[C@H]1CC(=O)O | -10.9 |
| O=C1CCCN1CCC1CCCCN1C(=O)c1ccc(SCCO)cc1 (stereo not given) | 10.34 |
| COc1ccc(-c2ccc(C(=O)NS(C)(=O)=O)c(F)c2)c(F)c1 | 2.644 |
| CN(CC(O)C1CC1)C(=O)c1ccc(-c2nc(C3CC3)no2)cc1 (stereo not given) | 4.636 |
| CC(C)CCC(=O)N1CC[C@@H]2[C@H](CC1)N(S(C)(=O)=O)CCS2(=O)=O | 94.59 |
| Cc1c(C(=O)NC(CN2CCCC2=O)c2ccccc2)cnn1C (stereo not given) | -6.718 |
| CNc1nc(C(=O)N2C[C@H]3CC[C@@H]2CN(C2CCOCC2)C3)cs1 | -0.4329 |
| CCn1cc(C(=O)N2CCOC(c3nc(-c4cccs4)no3)C2)cn1 (stereo not given) | 116.8 |
| Cc1nc(C2(NC(=O)NCc3cc(C#N)ccc3F)CCCC2)no1 | -8.279 |
| CN(CC(N)=O)C(=O)c1cn(-c2ccc(Br)cc2)cn1 | 8.695 |
| CC(C)=CCS(=O)(=O)Cc1nc(C(C)C)no1 | -0.5421 |
| CC1=N[C@@]2(CC[C@@H]3CN(S(=O)(=O)CC(C)C)C[C@@H]32)C(=O)N1CC1CC1 | 5.74 |
| CCn1c(CN2CCOC(Cn3cncn3)C2)nc2c(F)cccc21 (stereo not given) | -6.661 |
| Cc1ccc(CN2CCCn3nnc(COCCN(C)C)c3C2)s1.O=C(O)C(F)(F)F.O=C(O)C(F)(F)F | -14.16 |
| Cc1csc(C2CCCCN2C(=O)CN(C)Cc2ccccc2)n1 (stereo not given) | -0.5019 |
| COCCC(=O)N1CCN(CC(C)C)c2nc(C)ccc2C1.O=C(O)C(F)(F)F | 6.482 |
| CC(C)c1ccc(N2CCc3onc(-c4ccc(F)c(F)c4)c3C2)nn1 | 26 |
| CCn1cc(CN2CCCC(CO)(CCc3ccccc3)C2)c(C)n1 (stereo not given) | -0.5849 |
| COC(=O)c1cc(NC(=O)CCc2cscn2)ccc1C | -13.27 |
| COCC(=O)NCc1cc(=O)n2c(n1)CN(C)CCC2.O=C(O)C(F)(F)F | 104.3 |

| Structure (SMILES) | Percent Effect [%] |
| --- | --- |
| Cc1ccc(CN2CC3(CCN(C(=O)c4cscn4)C3)C2)s1.O=C(O)C(F)(F)F | -3.969 |
| COCCN(C(=O)c1ccoc1C)c1ccc(C#N)cc1 | -4.794 |
| Cc1[nH]c2ccc(CNC3CCN(Cc4ccccn4)CC3)cc2c1C | -2.213 |
| CC(C)c1noc(CN2CCCN(Cc3cccs3)CC2)n1 | 67.59 |
| CN1C(=O)CCC12CCN(c1ccc(C#N)cn1)CC2.O=C(O)C(F)(F)F | 114 |
| Cc1noc(-c2cccnc2N(C)Cc2cc(C)on2)n1 | 2.996 |
| Cn1cc(CNc2ccc(CCO)cc2)c(-c2ccncc2)n1 | 4.489 |
| COCCN(C)CC1CCCN1S(=O)(=O)c1cccc(F)c1F (stereo not given) | -7.612 |
| CSCC(=O)N1C[C@H]2CC[C@@H]1CN(Cc1ccccc1)C2 | -24.58 |
| CCNC(=O)[C@@H]1C[C@H](N)CN1Cc1ccc2cccc(Cl)c2n1 | 33.76 |
| c1ccc(-c2nc(CCNCc3cccnc3)co2)cc1 | 108.2 |
| O=C(CCCn1cncn1)NC1(c2ccccc2)CCC1 | -7.229 |
| COc1ccccc1S(=O)(=O)N1CCC(Oc2cccnn2)CC1 | -12.85 |
| CC(C)CC(=O)N1CCC2(CC1)[C@@H]1CN(C(=O)N(C)C)C[C@@H]1C(=O)N2C | -15.87 |
| Cc1ccc(C)c(NC(=O)C(C)N2CCCN(c3nccs3)CC2)c1 (stereo not given) | 18.26 |
| Cc1ccc(-c2nc(CN3CCOC(Cn4cncn4)C3)cs2)o1 (stereo not given) | 11.16 |
| Cc1cccc(C(=O)N2CCC(C(=O)c3cc(F)ccc3F)CC2)n1 | 159.7 |
| CO[C@@H]1CN(c2ccccc2)S(=O)(=O)[C@@]12CCN(S(C)(=O)=O)C2 | 80.67 |
| O=C(O)c1cc2c(nc1O)CC(c1cccs1)CC2=O (stereo not given) | 17.51 |
| CC/N=c1\nc(NCC)nc2n1C(O)(Nc1cccc(Cl)c1Cl)CS2 (stereo not given) | 212.9 |
| Cc1cccc(OC2CCN(C(=O)NCc3cc[nH]n3)CC2)c1C | -1.831 |
| CN(C)C[C@@H]1OC[C@H]2CN(Cc3ccoc3)CC[C@H]21.O=C(O)C(F)(F)F.O=C(O)C(F)(F)F | 10.46 |
| Cn1c(C(F)(F)F)nn(CCNC(=O)NCc2ccccc2)c1=O | -13.86 |
| CC(=O)N[C@@H]1CN(C(=O)c2ccoc2)C[C@H]1c1ccc(C)cc1 | 0.232 |

| Structure (SMILES) | Percent Effect [%] |
| --- | --- |
| Cc1cnn(CCNCC(O)COc2ccc(Cl)cc2)c1 (stereo not given) | -10.6 |
| Cc1ccc(NC2COC3(CCN(Cc4ccn(C)n4)CC3)C2)nn1.O=C(O)C(F)(F)F (stereo not given) | -6.198 |
| CO[C@H]1CN(Cc2ccc(F)c(F)c2)C[C@@]12CCCO2 | 125.7 |
| CS(=O)(=O)NCc1ccc(C(=O)NCc2ccc3c(c2)CCC3)o1 | 9.511 |
| CC(C)NC(=O)NC[C@H]1OC[C@@H](NCc2ccc(S(C)(=O)=O)cc2)[C@@H]1O | 9.83 |
| CSCC(=O)Nc1ncn(Cc2cccc(Br)c2)n1 | 13.99 |
| COC1CCCOC12CCN(C(=O)c1ccc3[nH]nnc3c1)CC2 (stereo not given) | 104.9 |
| COCCCNC(=O)Nc1ccc(OCc2noc(C3CC3)n2)cc1 | 4.086 |
| COc1ccccc1-c1ncc(CN2CCCC(CCC(N)=O)C2)s1 (stereo not given) | 16.75 |
| CC1CCN(c2ccc3c(-c4ncc(C(=O)O)s4)noc3c2)CC1 | -16.58 |
| CN(C)CCN1CCC(CNCc2c[nH]nc2C(C)(C)C)CC1 | 106 |
| COCCN1C(=O)[C@]2(CC[C@@H]3CN(Cc4ccccc4F)C[C@@H]32)N=C1C.O=C(O)C(F)(F)F | 90.53 |
| Cc1cc(C[C@@H]2CCC[C@H]2NCc2cccc(F)c2F)on1.O=C(O)CC(O)(CC(=O)O)C(=O)O | 111.2 |
| Cc1ccc(C)c(S(=O)(=O)NCCNc2ccc(-n3cccc3)nn2)c1 | 14.81 |
| O=C(c1ccccn1)N1CCC(Oc2ncccc2Cl)CC1 | 6.011 |
| CC(C)N(CC1CCCN(CC(N)=O)C1)C(=O)OC(C)(C)C (stereo not given) | 12.71 |
| CN(C)CC1CN(CCOc2cccc(C#N)c2)CCO1 (stereo not given) | 0.1863 |
| COC(=O)CCC(=O)N1CCC2(CN(Cc3ccccc3)C2)C1 | 108.2 |
| CCC(=O)NCC(=O)Nc1ncc(I)cc1C | -1.135 |
| COc1ncc(C)cc1NC(=O)COCC(F)(F)F | -3.698 |
| CN1CCOC(CNCc2coc(-c3cccc(F)c3)n2)C1 (stereo not given) | 69.38 |
| CCCNC(=O)Cn1cc(-c2ccccc2)cn1 | 1.367 |
| O=C(c1ccc(Cn2cc(Br)cn2)cc1)N1CCOCC1 | -22.08 |
| c1cc(-c2noc([C@@H]3Cc4nc[nH]c4CN3)n2)ccn1 | -6.71 |

| Structure (SMILES) | Percent Effect [%] |
| --- | --- |
| Cc1nnc([C@H]2CC[C@@H]3[C@@H](CCN3CC3CCOCC3)O2)o1 | -4.928 |
| Cc1ncnc2c1CCN(Cc1ccc3c(c1)OCO3)CC2.O=C(O)C(F)(F)F | -11 |
| OCC(O)CSCc1ccc(F)cc1Cl (stereo not given) | -2.217 |
| COc1ccc2nnc(CCC(=O)Nc3nc4c(s3)CCC4)n2n1 | 122.5 |
| CCN1CCO[C@@H]2CN(C(=O)COC3CCCC3)C[C@@H]2C1.O=C(O)C(F)(F)F | 2.686 |
| CCN1CC2(CCN(CCOCCO)CC2)CC(c2ccccc2)C1=O (stereo not given) | 6.251 |
| Cn1ccc2c(cnc3nc(-c4ccncc4)nn32)c1=O | 109.5 |
| COCCCNC(=O)Cc1cc(-c2ccc(Cl)cc2)on1 | 18.42 |
| Cc1cc(Br)oc1C(=O)N1CCN(CC(N)=O)CC1 | -14.01 |
| CS(=O)(=O)N[C@@H]1CCO[C@]2(CCN(CC3CCOCC3)C2)C1.O=C(O)C(F)(F)F | -3.641 |
| CCCc1cncnc1N1CCC(NCCc2ccc(O)cc2)CC1 | 1.389 |
| Cc1ccsc1CN1CCc2c(nc(N3CCCCC3C)[nH]c2=O)C1 (stereo not given) | 117.5 |
| CC1CCCCN1C(=O)c1ccc(Br)s1 (stereo not given) | 10.55 |
| COc1cccc(C(=O)NS(=O)(=O)c2cccc(C#N)c2)c1 | 105.7 |
| CNS(=O)(=O)CCCn1nnc(-c2ccc(F)c(C)c2)n1 | -16.4 |
| COc1ccc(CCNC(=O)Nc2cc(C)nn2C)cc1 | -34.88 |
| CC1CN(C(=O)CCc2cc(Br)cs2)CCO1 (stereo not given) | -0.4778 |
| CCNC(=O)N1C[C@@H]2OCC(=O)N(CC3CC3)[C@@H]2C1 | -6.422 |
| CCc1cc(CNC(=O)N2Cc3ccccc3N(C)CC2C)on1 (stereo not given) | 12.48 |
| CCOC(=O)CCNC(=O)N1CCCC(CNC(=O)c2cccs2)C1 (stereo not given) | -0.8406 |
| Cl.Cl.Clc1cccc(C[C@@H]2NCCC[C@@H]2Nc2cccc(Cl)c2)c1 | 33.15 |
| C[C@]1(O)CN(Cc2cscn2)CC[C@@H]1Oc1cccc(F)c1 | 131.8 |
| COC(=O)c1cccc(-c2nc(CC3CCN(C)CC3)no2)c1 | -1.18 |
